Measured values published in PubChem BioAssay (EPA / NIEHS).
Results filed as inconclusive are left out. Active and inactive are the calls of the source. Rule for the calls, unless noted: active = hit-call score of the fitted dose curve at least 0.9, where 1 is the maximum; inactive = score below 0.9.

What was measured:
[1] = CCTE_Deisenroth_DEVTOX-GLR_Endo_CellCount: Viability Assessment in CCTE's DevTox GLR-Endo Assay, Deisenroth Lab (AID 2284420)
How it was run: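 Percent change in nuclear-stain cell counts versus 0.2% DMSO, from high-content imaging over 5 fields per well. Over a 48 h endoderm differentiation, RUES2-GLR cells received two doses 24 h apart across a 1 nM–200 uM series, with n=4.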

[2] = system: SRY-box transcription factor 17 (SOX17) Protein Expression, Deisenroth Lab, SOX17 (gene 64321); assay: CCTE_Deisenroth_DEVTOX-GLR_Pluri_SOX17: CCTE's DevTox GLR-Pluri Assay Evaluation of SRY-box transcription factor 17 (SOX17) Protein Expression, Deisenroth Lab (AID 2284427; active = hit-call score of the fitted dose curve at least 0.9, where 1 is the maximum)
How it was run: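 The endpoint is SOX17+ cells as a fraction of cell count, corrected for the 0.2% DMSO control and obtained by high-content fluorescence imaging of fixed cells. Cells were RUES2-GLR under a 48-hour endoderm differentiation, dosed twice at 24-hour intervals over 1 nM–200 uM.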

[3] = system: SRY-box transcription factor 2 (SOX2) Protein Expression, Deisenroth Lab, SOX2 (gene 6657); assay: CCTE_Deisenroth_DEVTOX-GLR_Pluri_SOX2: CCTE's DevTox GLR-Pluri Assay Evaluation of SRY-box transcription factor 2 (SOX2) Protein Expression, Deisenroth Lab (AID 2284428)
Procedure: CCTE_Deisenroth_DEVTOX-GLR_Pluri assay is a cell-based, multiplex-readout assay that uses RUES2-GLR, a human pluripotent cell line, with measurements taken at 48 hours after chemical dosing in a 384-well microplateCCTE_Deisenroth_DEVTOX-GLR_Pluri_SOX2 is 1 of 4 assay components calculated from the CCTE_Deisenroth_DEVTOX-GLR_Pluri assay and it measures an the percentage of cells in an pluripotent state. Using a type of inducible fluorescent protein reporter, gain-of-signal activity can be used to understand changes in gene expression with fluorescent microscopy. The percentage of SOX2+ cells are determined by calculating the number of SOX2+ cells divided by the cell count. To generalize the intended target to other relatable targets, this assay component is annotated to the transcription factor intended target family, where the subfamily is SRY-related HMG-box.Data from the assay component CCTE_Deisenroth_DEVTOX-GLR_Pluri_SOX2 was analyzed as 1 assay endpoint. The endpoint is the percent change in the SOX2+ cell population relative to the 0.2% DMSO control in the CCTE_Deisenroth_DEVTOX-GLR_Pluri assay. Furthermore, this assay endpoint can be referred to as a primary readout, because this assay has produced multiple assay endpoints where this one serves as a measure of […].
All assay protocols are aligned to the DevTox GLR-Endo assay workflow. […]

[4] = system: Brachyury (BRA) Protein Expression, Deisenroth Lab, TBXT (gene 6862); assay: CCTE_Deisenroth_DEVTOX-GLR_Pluri_BRA: CCTE's DevTox GLR-Pluri Assay Evaluation of Brachyury (BRA) Protein Expression, Deisenroth Lab (AID 2284429; active = hit-call score of the fitted dose curve at least 0.9, where 1 is the maximum)
How it was run: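 RUES2-GLR human pluripotent cells differentiated 48 hours with two chemical exposures 24 hours apart, 10-point series 1 nM–200 uM. Fixed, nuclear-stained, imaged; endpoint is percent BRA+ cells minus 0.2% DMSO control.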

[5] = CCTE_Deisenroth_DEVTOX-GLR_Pluri_CellCount: Viability Assessment in CCTE's DevTox GLR-Pluri Assay Evaluation of Total Cell Counts, Deisenroth Lab (AID 2284430)
How it was run: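 RUES2-GLR human pluripotent cells, seeded 24 h, then differentiated 48 h with two chemical exposures 24 h apart; 10-point series 1 nM - 200 uM. Fixed, nuclear-stained, imaged (5 fields/well); nuclei count as % change vs 0.2% DMSO.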

Measured: AC50

CS(=O)(=O)OCCCCOS(C)(=O)=O
active: [1] 14.4 µM | [2] 45.4 µM | [3] 2.44 µM | [4] 50.7 µM | [5] 20.1 µM
